Measurements: PubChem BioAssay AID2284067 (EPA ToxCast)
The source made the active and inactive calls. Rule for the calls: active = hit-call score of the fitted dose curve at least 0.9, where 1 is the maximum; inactive = score below 0.9.

target: human DYRK1A CMGC Kinase, DYRK1A (gene 1859) (UniProt Q13627); assay: ERF_FR_ENZ_hDYRK1A: Eurofins (ERF) Enzymatic Radiometric [Km ATP] KinaseProfiler LeadHunter Assay for human DYRK1A CMGC Kinase
Experimental: ERF_FR_ENZ_hDYRK1A is a biochemical, single-readout assay that uses extracted gene-proteins in a cell-free assay. Measurements were taken 0.5 hour after chemical dosing in a 96-well plate. See DYRK1A Human CMGC Kinase Enzymatic LANCE Assay [Km ATP], Cerep.ERF_FR_ENZ_hDYRK1A is an assay component calculated from the ERF_FR_ENZ_hDYRK1A assay. It is designed to measure enzyme activity using a type of enzyme reporter as detected by fluorescence intensity with LANCE technology.Data from the assay component ERF_FR_ENZ_hDYRK1A was analyzed at the assay endpoint, ERF_FR_ENZ_hDYRK1A, in the positive analysis fitting direction relative to DMSO as the negative control and baseline of activity. Using a type of enzyme reporter, loss-of-signal activity can be used to understand changes in enzymatic activity as they relate to gene DYRK1A. To generalize the intended target to other relatable targets, this assay endpoint is annotated to the kinase intended target family, where the subfamily is serine/threonine kinase.
DYRK1A (h) is incubated with 8 mM MOPS pH 7.0, 0.2 mM EDTA, 50 uM […], 10 mM MgAcetate and [gamma-33P]-ATP (specific activity and concentration as required). The reaction is initiated by the addition of the Mg/ATP mix. After incubation for 40 minutes at room temperature, the reaction is stopped by the addition of phosphoric acid to […] a concentration of 0.5%. […]

| Compound | AC50 |
| --- | --- |
| O=C(/C=C/c1ccc(O)cc1)CC(=O)/C=C/c1ccc(O)cc1 | 0.128 µM (active) |
